Assay results as given in the supplement of paper PMC12350171.
Structures can show the parent of a compound that is named as a salt. Unmarked numbers belong to inactive results.

Tests used:
Conditions in all cases: 20 µM
[1] = tested on: Salmonella enterica typhimurium; experiment: growth AUC normalised to DMSO control (fraction of control); higher = less growth inhibition, active = hit call of the paper
Outline: (§1)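 Pathogens passaged twice anaerobically were inoculated at a starting OD578 of 0.01 into pre-reduced mGAM plates with drug at 20 μM and 1% DMSO, sealed with breathable membranes. Haemophilus parainfluenzae medium was supplemented with hemin and NAD. OD578 was read hourly for 24 h, with three biological replicates. Growth-curve AUC was computed by the trapezoidal rule up to the exponential-to-stationary transition and normalised to DMSO controls on the same plate.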

Shigella flexneri = experiment: as above
Outline: as §1

Vibrio cholerae = experiment: as above
Outline: as §1

[2] = tested on: Yersinia pseudotuberculosis; experiment: as above
Outline: as §1

P. vulgatus RND KO = experiment: growth AUC normalised to DMSO control (median) (fraction of control); higher = less growth inhibition, active = hit call of the paper
Outline: (§2)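 Area under the growth curve, calculated by the trapezoidal rule up to entry into stationary phase, was normalised to vehicle wells on the same plate. Strains had been passaged twice overnight without oxygen and then grown in mGAM in 96-well plates from OD578 0.01, each with an approved-drug library compound at 20 μM in 1% DMSO. OD578 was read hourly over 24 h in an anaerobic incubator, and the median of three biological replicates is given.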

P. vulgatus WT = experiment: as above
Outline: as §2

[3] = tested on: S. enterica typhimurium WT; experiment: as above
Outline: as §2

[4] = tested on: S. enterica typhimurium tolC KO; experiment: as above
Outline: as §2
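Throughout, for growth AUC normalised to DMSO control (median): active when median AUC fell below 0.1.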

SMILES	growth AUC normalised to DMSO control [1]	growth AUC normalised to DMSO control (Shigella flexneri)	growth AUC normalised to DMSO control (Vibrio cholerae)	growth AUC normalised to DMSO control [2]	growth AUC normalised to DMSO control (P. vulgatus RND KO)	growth AUC normalised to DMSO control (P. vulgatus WT)	growth AUC normalised to DMSO control [3]	growth AUC normalised to DMSO control [4]
Cc1cc(C(C)(C)C)cc(C)c1CC1=NCCN1 [Xylometazoline hydrochloride]	1.03	0.999	0.999	0.989	1.02	1.02	0.995	0.989
CN(C)CCCN1c2ccccc2CCc2ccccc21 [Imipramine hydrochloride]	0.998	0.994	0.935	1.01	1	0.998	1.02	0.984
CN1C(=O)OC(C)(C)C1=O [Trimethadione]	0.996	0.943	0.982	0.992	0.971	0.977	0.999	1
Clc1cccc(Cl)c1NC1=NCCN1 [Clonidine hydrochloride]	1.01	1.02	1.03	1.01	0.998	1.04	0.996	1.01
CC(=O)Nc1nnc(S(N)(=O)=O)s1 [Acetazolamide]	0.969	0.962	1.03	0.984	0.995	0.974	0.994	0.998
CO[C@H]1C[C@H](O[C@H]2[C@H](C)[C@@H](O[C@@H]3O[C@H](C)C[C@H](N(C)C)[C@H]3OC(C)=O)[C@@H](C)C[C@@]3(CO3)C(=O)[C@H](C)[C@@H](OC(C)=O)[C@@H](C)[C@@H](C)OC(=O)[C@@H]2C)O[C@@H](C)[C@@H]1OC(C)=O [Troleandomycin]	0.998	1.01	0.882	0.999	0.0116 (active)	0.00916 (active)	0.988	0.207
CC(=O)O[C@]1(C(C)=O)CC[C@H]2[C@@H]3C=C(Cl)C4=CC(=O)[C@@H]5C[C@@H]5[C@]4(C)[C@H]3CC[C@@]21C [Cyproterone acetate]	1	1.01	1	0.994	0.896	0.907	1	0.953
O=C1CN(/N=C/c2ccc([N+](=O)[O-])o2)C(=O)N1 [Nitrofurantoin]	0.974	0.843 (active)	0.964	0.999	0.253	0.556	0.836	0.858
CC(CN(C)C)C(C)(O)Cc1ccc(Cl)cc1 (configuration not stated) [Clobutinol hydrochloride]	0.999	0.98	0.987	0.993	0.999	1.03	1.01	0.994
CC(C)(C)NCC(O)COc1cccc2c1CC(O)C(O)C2 (configuration not stated) [Nadolol]	0.99	0.999	1	1	1.02	1.01	1	1
CC(COc1ccccc1)N(CCCl)Cc1ccccc1 (configuration not stated) [Phenoxybenzamine hydrochloride]	1.01	1.01	1.01	1.03	1.02	1.03	1	0.99
c1ccc(CC2=NCCN2)cc1 [Tolazoline hydrochloride]	1.01	1.02	1.02	1.01	1.02	1.07	0.987	1.01
N=C(NCCCCCCNC(=N)NC(=N)Nc1ccc(Cl)cc1)NC(=N)Nc1ccc(Cl)cc1 [Chlorhexidine]	0.355 (active)	0.0156 (active)	0.954	0.307 (active)	0.00823 (active)	0.0134 (active)	0.942	0.816
Cc1cc(-c2ccccc2)nnc1NCCN1CCOCC1 [Minaprine dihydrochloride]	0.997	1.01	1.02	1	1	0.998	1	0.998
C[C@@H](O[C@H]1OCCN(Cc2n[nH]c(=O)[nH]2)[C@H]1c1ccc(F)cc1)c1cc(C(F)(F)F)cc(C(F)(F)F)c1 [Aprepitant]	0.993	0.978	0.985	0.976	0.0129 (active)	0.0137 (active)	0.994	0.997
CCc1cccc2c3c([nH]c12)C(CC)(CC(=O)O)OCC3 (configuration not stated) [Etodolac]	1.01	1.06	1.06	1.02	0.99	1.01	1.02	1.02
CC(CCc1ccc(O)cc1)NCCc1ccc(O)c(O)c1 (configuration not stated) [Dobutamine hydrochloride]	0.988	0.976	0.99	1	0.993	0.999	1.01	0.998
CC(C)(C)C(=O)OCOC(=O)[C@@H]1N2C(=O)[C@@H](/N=C/N3CCCCCC3)[C@H]2SC1(C)C [Pivmecillinam hydrochloride]	0.0179 (active)	0.0752 (active)	0.956	0.0551 (active)	1.01	1.03	0.158	0.145
COc1cc(-c2ccc(=O)[nH]n2)ccc1OC(F)F [Zardaverine]	0.99	0.999	0.955	0.998	1	1.02	0.995	0.997
O=C(O)CCCC[C@@H]1SC[C@@H]2NC(=O)N[C@@H]21 [Biotin]	0.992	0.975	1	0.946	1.01	1.03	1	1
CC(C)(C)NC[C@H](O)c1ccc(O)c(CO)c1 [Levalbuterol hydrochloride]	0.95	1.01	1.01	0.992	0.962	0.992	1.01	0.997
Cc1ncc([N+](=O)[O-])n1CC(C)O (configuration not stated) [Secnidazole]	0.996	0.953	0.99	1	0.0215 (active)	0.0204 (active)	1.01	1
CN(C)CCCN1c2ccccc2Sc2ccc(Cl)cc21 [Chlorpromazine hydrochloride]	0.996	0.983	0.877 (active)	0.985	0.924	0.903	1	0.962
CC(C)(C(=O)c1cccnc1)c1cccnc1 [Metyrapone]	0.996	0.992	0.965	0.989	0.996	0.981	1	0.996
CCOc1ccc(Cc2nccc3cc(OCC)c(OCC)cc23)cc1OCC [Ethaverine hydrochloride]	1.01	1.04	1	1.01	1	0.998	1	0.969
CC(=O)N(O)CCCCCNC(=O)CCC(=O)N(O)CCCCCNC(=O)CCC(=O)N(O)CCCCCN [Deferoxamine mesylate]	1.03	1.03	1.03	1	1.04	1.07	0.998	1
COC(=O)C1=C(C)NC(C)=C(C(=O)OCCN(C)Cc2ccccc2)C1c1cccc([N+](=O)[O-])c1 (configuration not stated) [Nicardipine hydrochloride]	1	1.01	0.966	1	1.02	0.977	1.01	0.901
CCCCOc1cc(C(=O)OCCN(CC)CC)ccc1N [Benoxinate hydrochloride]	1	0.991	0.936	0.992	1	0.977	0.978	0.991
CCN(CC)CCOc1ccc(C(=C(Cl)c2ccccc2)c2ccccc2)cc1 [(Z,E) Clomiphene citrate]	1.02	1.02	1.01	1.02	0.902	0.964	1.01	0.983
